Assay results as given in PubChem BioAssay (NCATS).
Inconclusive results are not listed. A number with no mark means an inactive call. Activity calls are given as the source filed them. The call rests on the fitted dose curve; in most records, active means well fitted activation curve with a large enough effect in the signal ratio, with a control signal flat (not every such curve was filed as active); inconclusive means small, poorly fitted or top-dose-only effect, or effect the other way, or a change in a side signal; inactive means flat fitted curve, though single readings scatter; the % refers to the signal ratio.

Test: qHTS Assay for Identification of Small Molecule Agonists for Hypoxia Response Element Signaling Pathway (AID 914); on activation: % of control where 0% means no effect
Settings: ME-180 (cervical carcinoma) HRE-bla reporter, beta-lactamase ratio, CoCl2, 17 h; activation: hits give high values
Excerpt: NIH Molecular Libraries Screening Centers Network [MLSCN]
NIH Chemical Genomics Center [NCGC]
Hypoxia-inducible factor-1 (HIF-1) is the major hypoxia-regulated transcription factor that controls cellular responses to low oxygen concentration. HIF-1 is composed of two subunits: hypoxia responsive HIF-1 alpha and constitutively expressed HIF-1 beta, which is also known as aryl hydrocarbon receptor nuclear translocator. During hypoxic conditions, HIF-1 alpha heterodimerizes with HIF-1 beta and translocates into the nucleus where the HIF-1 complex binds to the hypoxia-response element (HRE) and activates expression of target genes such as VEGF (vascular endothelial growth factor). HIF-1 alpha protein levels are elevated in many solid tumors, including those of the cervix and brain. Within tumors, cells that are the greatest distance from blood vessels and therefore the most hypoxic express the highest levels of HIF-1 alpha. Therapeutic blockade of the HIF-1 signaling pathway in cancer cells therefore provides an attractive strategy for development of anticancer drugs.
Using a beta-lactamase reporter-gene under control of the hypoxia response element, a cell-based assay [CellSensor(TM) HRE-bla ME-180 developed by Invitrogen Corp.] was used to measure hypoxia-induced signaling. Library compounds were measured for their ability to positively modulate the action of EC50 CoCl2 on reporter gene activity. Compounds were screened in a titration series in 1536-well format. Positive modulators were identified based on the AC50 values derived from the screening data.
NCGC Assay Protocol Summary:
2500 cells/5uL in Opti-MEM medium containing 0.5% dialyzed FBS, 0.1 mM NEAA, 1 mM sodium pyruvate and 10 mM HEPES was dispensed into 1536-well plates and cells were cultured at 37 degrees Celsius overnight. Next day 23 nL of compounds or DMSO were delivered to each well using a pin tool, and 1uL of EC50 level of CoCl2, or EC100 level of CoCl2, or assay medium was added. And then the plates were incubated at 37 degrees Celsius for 17 hours. 1 uL of CCF4-dye mixture was added to each well. After incubated at room temperature for 2.5 hours the plates were measured on an EnVision plate reader at Excitation 405nm, Emission1=460nm and Emission 2=530nm. The %Activity was determined from the ratio of 460nm/530nm.
Potency means the concentration at half of the fitted maximal effect.

Compound	activation [%]	Potency
CCOC(=O)C1=C(C)NC(=O)N[C@@H]1c1coc2cc(C)cc(C)c2c1=O	23.8	–
Cc1cc(C(C)(C)C)c(OCCCN2CCOCC2)c(C(C)(C)C)c1	1.57	–
CC(C)(CO)N1CCN(C(=S)Nc2ccccc2)CC1	10	–
CN[C@@H]1NC(=O)c2ccccc2N1Cc1ccc(F)cc1	-6.12	–
Cc1c(NC(=O)Nc2c(Cl)cccc2Cl)c(=O)n(-c2ccccc2)n1C	-3.31	–
c1cc(CSc2ncnc3nc[nH]c23)ccn1	-3.44	–
Clc1ccccc1/C=C\c1ccnc2ccccc12	-24.5	–
N#CCCn1c(=O)c(-c2ccccc2)nc2cnc(N3CCNCC3)nc21	–	3.16 µM (active)
O=C(NCCO)c1ccc(Cl)cc1	9.98	–
Cc1sc2ccccc2[n+]1CCC(=O)O	-2.73	–
O=C1CCC(c2ccccc2)=NN1c1nc2ccccc2s1	-16.7	–
CCN1CCC(O)([C@H](C(=O)O)c2ccccc2)CC1	-12.7	–
O=c1c(CCc2ccccc2)nc2cnc(Oc3ccccc3)nc2n1C[C@H]1CCCO1	-12.6	–
O=C(C[C@@H](C(=O)O)N1CCOCC1)c1ccccc1	16	–
C=C1CC[C@H](O)C/C1=C/C=C1\CCC[C@]2(C)[C@H]1CC[C@H]2[C@@H](C)CCCC(C)C	-0.192	–
Nc1nc(-c2cccs2)cs1	-9.81	–
CC1(C)[C@@H]2CC[C@]1(CC(=O)O)[C@H](Cl)C2	2.22	–
O=C(CCN1CCCCC1)c1csc2ccccc12	-7.69	–
NC(=O)C[C@H](N)C(N)=O	9.57	–
O=C(O)C(Sc1ccc(Cl)cc1)Sc1ccc(Cl)cc1	-0.83	–

Compound	activation [%]	Potency
Nc1nc(-c2cccc([N+](=O)[O-])c2)cc(-c2cc(-c3cccc([N+](=O)[O-])c3)nc(N)n2)n1	18.2	–
CN1CCN(c2ccncc2S(=O)(=O)N2CCN(C)CC2)CC1	7.59	–
Nc1ccc(CCNc2ncnc3c2ncn3[C@@H]2O[C@@H](CO)[C@H](O)[C@@H]2O)cc1	0.683	–
Cc1cccc(C)c1NC(=O)Nc1ccc(S(N)(=O)=O)cc1	13.8	–
COc1ccc([C@@H](Nc2ccccn2)c2cc(C(C)(C)C)cc(C(C)(C)C)c2O)cc1	3.06	–
O=C1Nc2ccccc2[C@]1(O)Cc1ccccn1	-8.99	–
O=S(=O)(O)CCCc1cccc2ccccc12	-2.01	–
O=C(O)C1(Nc2ccc(Cl)cc2)CCCC1	0.664	–
COc1ccc(N(CC(=O)O)N=O)cc1	10.3	–
N#Cc1c(NC(=O)CCC(=O)O)ccc2ccccc12	3.84	–
CCO[P@]1(=O)OC[C@@H]2O[C@H](n3cnc4c(N)ncnc43)[C@H](O)[C@@H]2O1	10.2	–
CC(C)CCC[C@@H](C)[C@@H]1CC[C@@H]2[C@H]3CC[C@H]4C[C@@H](N)CC[C@@]4(C)[C@@H]3CC[C@]21C	7.37	–
O=C(O)CC[C@@]1(c2ccccc2)NC(=O)NC1=O	-0.349	–
O=C(O)[C@@H]1[C@@H](C(=O)Nc2ncccn2)[C@@H]2C=C[C@@H]1O2	18.9	–
Cc1cc(CN2CCCCC2)c(O)c(CN2CCCCC2)c1	2.92	–
O=c1c(-c2cccs2)nc2cnc(Oc3ccccc3)nc2n1C1CC1	–	3.16 µM (active)
Cc1[nH]n(-c2ccc(S(=O)(=O)O)cc2)c(=O)c1N=Nc1ccccc1	27.8	–
COc1ccc(-c2csc3c2[N+]2=CCC=C2C3=O)cc1	4.84	–
Cc1c(C(=O)O)nc(/C=C\C(=O)O)[nH]c1=O	12.3	–
CSc1nc(C)cc(Nc2ccc(O)c(CN3CCCCC3)c2)n1	4.77	–
